# Out of some 350,000 compounds screened, about 7,000 (2%) were called active. What follows is part of a selection rich in actives, with near analogues and random picks from the rest. Values without a mark were called inactive. Rule as the data show it: active = activation above about 40%; inconclusive = no clear call, values can overlap the other calls; inactive = below that.
# Assay: raisers of Bmi1 knock-in reporter signal – mouse ES cells, Bmi1 luciferase knock-in, single point, esBAF inhibitor project, primary screen (AID 602393);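 also: 0% = median of the plate's neutral control wells and 100% = double that signal; a rise in the Bmi1 reporter signal indicates esBAF inhibition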
# Conditions: 24 h, at 12.5 µM, stronger effect = higher value
row,Compound,reporter increase
1,O=C(NC1CCCCC1)N1Cc2cc(N3CCCCC3)ccc2-n2nncc2C1,5.49%
2,CN(C)C(=O)Oc1ccc2c(c1)O/C(=C\c1ccccc1)C2=O,46.6% (active)
3,S=C(NCCc1ccccc1)N1Cc2cc(N3CCOCC3)ccc2-n2nncc2C1,0.039%
4,N#Cc1cccc(-c2ccc([C@H]3[C@@H](CO)N4CCCCN(C(=O)Cc5cccnc5)C[C@@H]34)cc2)c1,0.128%
5,CSCCC(c1nnnn1C(C)(C)C)N1CCC(n2c(=O)[nH]c3ccccc32)CC1 (stereo not given),-9.76%
6,C[C@H](CO)N1C[C@H](C)[C@H](CN(C)C(=O)Oc2ccc3ccccc3c2)OCc2cnnn2CCCC1=O,2.57%
7,COC(=O)C1=C(c2ccc(OCc3ccccc3)cc2)C[C@@H]2CC[C@H]1N2C(=O)NCc1cccc(F)c1,3.43%
8,CC(C)(C)c1ccc(OC(=O)N2CCCCC2)cc1,91.1% (active)
9,O=P(OC1=CCCCC1)(c1ccccc1)c1ccccc1,-0.107%
10,CN(C)C(=O)Oc1ccc(NC(=O)N2CCOCC2)cc1,-0.475%
11,COC(=O)[C@H]1[C@H](CO)[C@H]2Cn3c(cccc3=O)[C@H]2N1CC1CC1,0.469%
12,COc1ccc2c(c1)NP(=S)(c1ccccc1)N2 (stereo not given),43.7% (active)
13,O=C(O)[C@H]1[C@H](CO)[C@H]2Cn3c(ccc(-c4ccccc4F)c3=O)[C@@H]1N2C(=O)c1cccnc1,-1.7%
14,CN1CCN(C(=O)COc2ccc(C(C)(C)C)cc2Br)CC1,1.71%
15,Cc1cc(C)c2c(c1)NP(=S)(c1ccccc1)N2 (stereo not given),7.37%
